Reference: PubChem BioAssay (NCATS)
Values joined by “and” are separate entries in the source; they are usually repeats but may differ in a detail not shown here. Identical values can stand only once. Records with an inconclusive call do not appear. Active and inactive are the calls of the source. Calls come from the whole dose curve; as a rule, active = well fitted inhibition curve with a large enough effect; inconclusive = small, poorly fitted or top-dose-only effect; inactive = flat fitted curve, though single readings scatter.

Legend:
HEK293 = test: Cytotoxic Profiling of Annotated Libraries Using Quantitative High-Throughput Screening (AID 1296008); conditions: Five cell lines viability, CellTiter-Glo ATP luminescence, 48-72 h; max response: hits give low values; note: potency is the fitted concentration of half-maximal effect; for max response: % is set by controls: 0 for no effect and ±100 for the full control effect
Procedure, shortened: (§1)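 Cells exposed to compounds for 48 or 72 hr at 37 degrees Celsius. Viability read as ATP-coupled luminescence with CellTiter-Glo after 10 min at room temperature.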

HaCat [1] = test: as above; conditions: Five cell lines viability, CellTiter-Glo ATP luminescence, 48-72 h; max response: hits give low values
Procedure, shortened: as §1

KB-3-1 = test: as above; conditions: Five cell lines viability, CellTiter-Glo ATP luminescence, 48-72 h; max response: hits give low values
Procedure, shortened: as §1

NIH3T3 = test: as above; conditions: Five cell lines viability, CellTiter-Glo ATP luminescence, 48-72 h; max response: hits give low values
Procedure, shortened: as §1

HACAT [2] = test: qHTS assay to identify novel small-molecules to repurpose for Merkel cell carcinoma treatment (AID 1296009); conditions: MCC and control cell lines, CellTiter-Glo viability, 72 h; at 44.8 µM (top of the series) unless noted
Procedure, shortened: (§2)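 Cells were incubated with compound for 72 hr at 37 degree celsius before CellTiter-Glo addition. Luminescence was normalized with no-cell wells as full cytotoxicity and DMSO as baseline.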

HEK293T = test: as above; conditions: MCC and control cell lines, CellTiter-Glo viability, 72 h; series mostly up to 44.8 µM
Procedure, shortened: as §2
Note: nearly all actives have a fitted effect of over 60% in size.

COc1cc2c(Nc3ccc(Cl)c(Cl)c3F)ncnc2cc1OCC1C[C@@H]2CN(C)C[C@@H]2C1 (stereo not given in full)
active: Potency (HEK293) 16.4 µM and 13.2 µM | Potency (HaCat [1]) 231 nM and 11.7 nM | Potency (KB-3-1) 18.4 µM | Potency (NIH3T3) 1.3 µM and 8.31 µM

OC[C@H]1O[C@@H](Oc2cc(O)cc(/C=C/c3ccc(O)cc3)c2)[C@H](O)[C@@H](O)[C@@H]1O
inactive: outcome (HEK293) | outcome (HaCat [1]) | outcome (KB-3-1) | outcome (NIH3T3) | outcome (HACAT [2]) | Potency (HEK293T)

CC1(C)CC[C@]2(C(=O)O)CC[C@]3(C)C(=CCC4[C@@]5(C)C[C@H](O)[C@H](O[C@@H]6OC[C@H](O)[C@H](O)[C@H]6O)[C@@](C)(CO)C5CC[C@]43C)[C@@H]2C1 (stereo not given in full)
inactive: outcome (HEK293) | outcome (HaCat [1]) | outcome (KB-3-1) | max response (NIH3T3) 2.89% | outcome (HACAT [2]) inactive [at 17.4 µM] | Potency (HEK293T)

COc1ccc(/C=C/C(=O)O[C@H]2[C@@H]3C=CO[C@@H](O[C@@H]4O[C@H](CO)[C@@H](O)[C@H](O)[C@H]4O)[C@@H]3[C@@]3(CO)O[C@@H]23)cc1O
inactive: outcome (HEK293) | outcome (HaCat [1]) | outcome (KB-3-1) | max response (NIH3T3) 2.14% | outcome (HACAT [2]) inactive [at 17.4 µM] | Potency (HEK293T)

COc1cc(C2c3cc(O)c(OC)cc3CC(CO)C2CO)ccc1O (stereo not given)
inactive: outcome (HEK293) | outcome (HaCat [1]) | outcome (KB-3-1) | outcome (NIH3T3) | outcome (HACAT [2]) | Potency (HEK293T)

CC1(C(=O)O)CCCC2(C)C1CCC13CC(CCC21)C1(CO)OC31 (stereo not given)
inactive: outcome (HEK293) | outcome (HaCat [1]) | max response (KB-3-1) 2.68% | outcome (NIH3T3) | outcome (HACAT [2]) | Potency (HEK293T)

C=CC(C)(O)CC/C=C(/C)C(=O)OC1C(OC2OCC(OC3OC(CO)C(O)C(O)C3O)C(OC3OCC(O)C(OC4OC(C)C(O)C(O)C4O)C3O)C2O)COC(OC(=O)C23CCC(C)(C)CC2C2=CCC4C5(C)CCC(OC6OC(CO)C(OC7OC(CO)C(O)C(OC8OCC(O)C(O)C8O)C7O)C(O)C6O)C(C)(C)C5CCC4(C)C2(C)CC3O)C1O (stereo not given)
inactive: outcome (HEK293) | outcome (HaCat [1]) | max response (KB-3-1) -5.7% | outcome (NIH3T3) | outcome (HACAT [2]) inactive [at 4.96 µM] | outcome (HEK293T) inactive [at 4.96 µM]

O=C(O)C[C@H]1CCC(=O)[C@@H]1C/C=C\CCOC1OC(CO)C(O)C(O)C1O (stereo not given in full)
inactive: outcome (HEK293) | outcome (HaCat [1]) | max response (KB-3-1) 1.25% | outcome (NIH3T3) | outcome (HACAT [2]) | Potency (HEK293T)

C=CC1(C)C=C2C(O)CC3C(C)(C(=O)O)CCCC3(C)C2CC1 (stereo not given)
inactive: outcome (HEK293) | outcome (HaCat [1]) | max response (KB-3-1) 7.58% | max response (NIH3T3) -5.1% | outcome (HACAT [2]) | Potency (HEK293T)

C=C1C[C@]23C[C@H]1CC[C@H]2[C@]1(C)CCC[C@@]2(CO)C(=O)O[C@H]([C@H]21)[C@@H]3O
inactive: outcome (HEK293) | outcome (HaCat [1]) | max response (KB-3-1) 6.36% | max response (NIH3T3) 2.59% | outcome (HACAT [2]) | Potency (HEK293T)

COc1ccc(/C=C/C(=O)O[C@@H]2[C@@H](OC(C)=O)[C@@H](OC(C)=O)[C@H](O[C@H]3[C@@H]4C=CO[C@@H](O[C@@H]5O[C@H](CO)[C@@H](O)[C@H](O)[C@H]5O)[C@@H]4[C@@]4(CO)O[C@@H]34)O[C@H]2C)cc1O
inactive: outcome (HEK293) | outcome (HaCat [1]) | max response (KB-3-1) 9.42% | max response (NIH3T3) 3.23% | outcome (HACAT [2]) inactive [at 17.4 µM] | Potency (HEK293T)

CC(=O)c1c(C)cc(O)cc1O[C@@H]1O[C@H](CO)[C@@H](O)[C@H](O)[C@H]1O
inactive: outcome (HEK293) | outcome (HaCat [1]) | outcome (KB-3-1) | outcome (NIH3T3) | outcome (HACAT [2]) | Potency (HEK293T)

C=C1CC2(C(=O)O)CC1CCC2C1(C)CCCC2(C)C(=O)OC(O)C21 (stereo not given)
inactive: outcome (HEK293) | outcome (HaCat [1]) | outcome (KB-3-1) | max response (NIH3T3) 0.0241% | outcome (HACAT [2]) | Potency (HEK293T)

C[C@@H]1CC[C@H]2C(C)(C)[C@H](O)[C@H](O)C[C@]2(C)[C@@]12Cc1c(O)cc3c(c1O2)CNC3=O
inactive: outcome (HEK293) | outcome (HaCat [1]) | outcome (KB-3-1) | max response (NIH3T3) 3.46% | outcome (HACAT [2]) | Potency (HEK293T)

C[C@@H]1C/C=C/C=C\C=C\C=C\[C@H](O[C@@H]2O[C@H](C)[C@@H](O)[C@H](N)[C@@H]2O)C[C@@H]2O[C@](O)(C[C@@H](O)C[C@H]3O[C@@H]3/C=C/C(=O)O1)C[C@H](O)[C@H]2C(=O)O
inactive: outcome (HEK293) | outcome (HaCat [1]) | max response (KB-3-1) 3.12% | max response (NIH3T3) -11.8% | outcome (HACAT [2]) inactive [at 17.4 µM] | Potency (HEK293T)

COc1cc(C2Oc3c(OC)cc(/C=C/C(=O)OC[C@H]4O[C@@H](OC(C)(C)C(=O)O)[C@H](O)[C@@H](O)[C@@H]4O)cc3C2CO)ccc1O (stereo not given in full)
inactive: outcome (HEK293) | outcome (HaCat [1]) | max response (KB-3-1) 0.492% | max response (NIH3T3) 1.11% | outcome (HACAT [2]) inactive [at 17.4 µM] | Potency (HEK293T)

COCCCNCC1COc2ccccc2O1 (stereo not given)
inactive: outcome (HEK293) | outcome (HaCat [1]) | max response (KB-3-1) 6.68% | max response (NIH3T3) 4.14% | outcome (HACAT [2]) | Potency (HEK293T)
